# Laboratory results taken from PubChem BioAssay.
# Calls of active or inactive are those of the source.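 Rule for the calls: active = inhibition of the reporter signal at or above 50%; inactive = inhibition below 50%.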
# Test: inhibitors of poly I:C-induced TLR3 signaling, primary screen, cell-based, poly I:C stimulus, luciferase, 10K MLSCN set (AID 602277)
# Conditions: HEK293-TLR3 RL24 IRF3 luciferase reporter, at 10 µM, active compounds read high
row,SMILES,inhibition
1,Cc1cc(C)cc(OCCCC(=O)O)c1,17.4% (inactive)
2,c1ccc2c(c1)C(=Nn1cnnc1)c1ccccc1-2,11% (inactive)
3,COc1ccc(C2C(C#N)=C(C)NC3=C2C(=O)CC(C)(C)C3)c(OC)c1 (stereo not given),18.9% (inactive)
4,CCCN1CCN(CCCNC(=O)Cn2nc(-c3ccc(Cl)cc3)ccc2=O)CC1,11.9% (inactive)
5,CCCN(CCC)c1nc2ccccc2n2c(C)nnc12,11.3% (inactive)
6,COc1ccc(CC(=O)NCc2cccs2)cc1,16.3% (inactive)
7,O=C1c2ccccc2C(O)(Cc2ccccc2)N1Cc1ccco1 (stereo not given),21.9% (inactive)
8,Cc1[nH]c(=O)[nH]c(=O)c1S(=O)(=O)N(C)Cc1ccccc1,13.8% (inactive)
9,COc1cccc(NC(=O)Cc2nnc(SCC(=O)c3ccccc3)n2C)c1,10.1% (inactive)
10,COc1cccc(N2CCN(CC(=O)NCc3cccs3)CC2)c1,-6.45% (inactive)
11,CCN(c1cccc(C)c1)S(=O)(=O)c1ccc2[nH]c(=O)c(=O)[nH]c2c1,21.6% (inactive)
12,COc1ccccc1CN(Cc1nc2ccccc2c(=O)[nH]1)C(=O)Nc1ccccc1,12.2% (inactive)
13,Cc1ccccc1-c1nc(CN2CCC(C(=O)NCc3cccnc3)CC2)c(C)o1,17.2% (inactive)
14,CC1(C)NC(=O)N(CNc2cc(Cl)ccc2Cl)C1=O,21.9% (inactive)
15,CCS(=O)(=O)c1ccc(S(=O)(=O)CC)s1,17.4% (inactive)
16,O=C(O)C1CCCN1C(=O)Nc1ccc(F)cc1 (stereo not given),10.2% (inactive)
17,COCC(=O)N(Cc1ccc(OC)cc1)Cc1nc2ccccc2c(=O)[nH]1,26.3% (inactive)
18,COc1ccc(OCc2cccc(C(=O)O)c2)cc1,42.2% (inactive)
19,Cc1nc2ccccc2c(=O)n1/N=C/c1ccncc1,4.48% (inactive)
20,C=C(c1cccc2ccccc12)P(=O)(O)O,22.1% (inactive)

row,SMILES,inhibition
1,COc1ccc(-c2cc3nc4n(c(=O)c3s2)CCC4)cc1,-34.7% (inactive)
2,CCCC(CCC)n1[nH]c(=O)c2c(C)cc(C)nc21,4.22% (inactive)
3,CCOC(=O)CS(=O)(=O)c1nc(-c2ccccc2)cc(C(F)(F)F)n1,32.7% (inactive)
4,Cc1n[nH]c(C)c1S(=O)(=O)N1CCCCCC1,25% (inactive)
5,CCN(CCO)C1CC(=O)N(c2ccccc2C)C1=O (stereo not given),13% (inactive)
6,Nc1nc2sc3c(c2c(=O)s1)CCCC3,-23.7% (inactive)
7,CCOC(=O)c1[nH]c(C)c(C(=O)N(C)C)c1C,99.3% (active)
8,Cc1cc(C)n(-c2nc3ccccc3c(=O)n2OCCOc2ccccc2)n1,-13.3% (inactive)
9,C/C(NC1CCCC1)=C(/C#N)C(N)=O,22.8% (inactive)
10,CCOc1ccc(C(=O)N(Cc2ccc(N(C)C)cc2)C2CCS(=O)(=O)C2)cc1 (stereo not given),23.5% (inactive)
11,Cc1ccc(NC(=O)Cn2cccc2)cc1Cl,-12.8% (inactive)
12,NC(=O)c1sc2nc(N3CCCCC3)c3c(c2c1N)CCCC3,10.7% (inactive)
13,O=C(Nc1nc(-c2ccc(S(=O)(=O)N3CCCCCC3)cc2)cs1)c1cccs1,3.6% (inactive)
14,Cc1ccc2ncnc(NCCCN3CCOCC3)c2c1,-21.1% (inactive)
15,CCOC(=O)c1cc2c(=O)n3cccc(C)c3nc2n(Cc2ccco2)c1=NC(=O)c1cccnc1,-0.151% (inactive)
16,O=S(=O)(c1ccc2c(c1)OCCO2)N(Cc1ccc(F)cc1)Cc1nnc(-c2cccs2)o1,26.7% (inactive)
17,COc1ccccc1-n1c(SCC(N)=O)nnc1-c1ccccc1,23.1% (inactive)
18,CCCNC(=O)c1c(N)n(-c2cc(OC)cc(OC)c2)c2nc3ccccc3nc12,-6.79% (inactive)
19,COc1cc(C2c3c(oc4c(C)cc(C)cc4c3=O)C(=O)N2Cc2cccnc2)cc(OC)c1OC (stereo not given),3.14% (inactive)
20,O=C(c1cc(-c2ccco2)nn1-c1cccc(Cl)c1)N1CCCCC1,36.1% (inactive)
